About 83,000 compounds went through this panel and 20% of them were active in at least one assay; those are over-represented in the sample as a whole.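 Results are percent growth after 48 hours of single-concentration exposure. 100 means growth as in untreated cells, lower positive values show inhibition; negative values down to -100 show cell death.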 Active and inactive are the calls of the source. Rule for the calls: active = growth percent below 10; inactive = the rest.
What was measured:
Assay in all cases: NCI-60 one-dose screen, 48 h (100 = growth as untreated, 0 = no growth, -100 = all killed)
Settings in all cases: 10 µM unless noted
[1] = tested on: HCT-15 colon
[2] = tested on: HT29 colon
[3] = tested on: SNB-75 CNS
[4] = tested on: SNB-19 CNS
[5] = tested on: U251 CNS
[6] = tested on: PC-3 prostate
[7] = tested on: SK-MEL-5 melanoma
[8] = tested on: UACC-62 melanoma
[9] = tested on: LOX IMVI melanoma
[10] = tested on: SK-MEL-28 melanoma
[11] = tested on: SK-MEL-2 melanoma
[12] = tested on: SN12C renal
[13] = tested on: UO-31 renal
[14] = tested on: TK-10 renal
[15] = tested on: ACHN renal
[16] = tested on: A498 renal
[17] = tested on: CCRF-CEM leukemia
[18] = tested on: MOLT-4 leukemia
[19] = tested on: EKVX NSCLC
[20] = tested on: CAKI-1 renal

Measured: growth

Cc1cc(Nc2ccc(F)cc2)nc(N2CCN(c3ccnc4cc(Cl)ccc34)CC2)n1
inactive: [3] 14.6% | [4] 43.9% | [5] 26.4% | [6] 11.1% | [7] 14.1% | [8] 21.5% | [9] 13.1% | [10] 16.7% | [12] 30.2% | [17] 15.5%
active: [1] 9.8% | [2] 1.42% | [11] 4.35% | [13] 3.92% | [14] 8.31% | [15] 2.61% | [16] -1.6% | [18] 6.8%

CC(C)=CCC/C(C)=C/CC/C(C)=C/CC/C(C)=C/CSC[C@H](NC(=O)CCCCCN1CCN(C)CC1)C(=O)NC1CCCCC1
inactive: [1] 24% | [3] 81.5% | [4] 85.6% | [5] 55.2% | [6] 64.4% | [7] 97.9% | [8] 87.6% | [9] 68.5% | [11] 97.6% | [12] 97.7% | [14] 111% | [15] 83.4% | [16] 92.9% | [17] 17.4% | [18] 45.2%
active: [2] -39% | [10] 5.53%

C#Cc1cc2c(N)c(C(=O)c3cc(OC)c(OC)c(OC)c3)[nH]c2cc1OC
active: [2] 6.27% | [3] -8.14% | [16] -19.1%
inactive: [1] 32.2% | [4] 43.7% | [5] 34% | [6] 16.3% | [7] 19.9% | [8] 34.7% | [9] 46.1% | [10] 40.3% | [11] 15.6% | [13] 35.7% | [14] 58.6% | [15] 35.7% | [17] 16% | [18] 32%

Cn1cc(-c2csc(-c3c[nH]c4ccc(F)cc34)n2)c2cccnc21
inactive: [1] 19.2% | [2] 11.3% | [3] 36.4% | [4] 54.4% | [5] 37.5% | [6] 48% | [7] 25.9% | [8] 39.6% | [10] 57.4% | [11] 41.2% | [19] 60.4% | [12] 64.5% | [13] 77.1% | [14] 69.7% | [15] 48.8% | [20] 36.9% | [16] 27% | [17] 39.7% | [18] 46.7%

CCC(=O)c1c(C)[nH]c(C)c1C
active: [15] -33.4%
inactive: [1] 10.6% | [2] 36.9% | [3] 109% | [4] 94% | [5] 82.5% | [6] 79.9% | [7] 88.9% | [8] 95.7% | [10] 134% | [11] 16.6% | [19] 103% | [12] 95.5% | [13] 67.1% | [14] 99.4% | [20] 46.4% | [16] 103% | [17] 98.5% | [18] 84%

Fc1ccc2[nH]cc(-c3nc(-c4c[nH]c5ncccc45)cs3)c2c1
inactive: [1] 20.3% | [2] 21.7% | [4] 63.8% | [5] 43.6% | [6] 43.8% | [7] 52.8% | [8] 48.5% | [10] 89% | [11] 52.9% | [19] 37.2% | [12] 49.3% | [13] 41.8% | [14] 52.2% | [15] 11.3% | [20] 18.6% | [16] 33.5% | [17] 18.7%
active: [3] -17.2% | [18] 2.93%

CC(=O)c1c(C)[nH]c(-c2nc3ccc(N4CCN(C)CC4)cc3[nH]2)c1-c1ccc2c(c1)OCCO2
active: [1] 8.46% | [3] 1.99% | [13] 9.19% | [14] 1.44%
inactive: [2] 14.2% | [4] 51.3% | [5] 57.2% | [6] 45.8% | [7] 26.1% | [8] 20.9% | [10] 50.8% | [11] 76.4% | [19] 45.2% | [12] 58.5% | [15] 29.3% | [20] 13.3% | [16] 45.5% | [17] 50.3% | [18] 58.3%

O=C1/C(=C\c2ccc(Br)o2)SC(=S)N1CCc1ccc(O)cc1
inactive: [1] 72.1% | [2] 114% | [3] 65.6% | [4] 88.1% | [5] 96.5% | [6] 77.2% | [7] 99.2% | [8] 64% | [10] 55.3% | [11] 103% | [19] 81.4% | [12] 86.9% | [14] 92.8% | [15] 49.8% | [20] 27.8% | [16] 108% | [17] 21.8% | [18] 64.3%
active: [13] -48.4%

N=C(N)c1ccc(-c2ccc(-c3cc(F)cc(F)c3)o2)nc1
inactive: [1] 77.4% | [2] 26.2% | [3] 72.1% | [4] 93.2% | [5] 85.9% | [6] 82.4% | [7] 88.7% | [8] 96.3% | [10] 98.7% | [11] 106% | [19] 90.4% | [12] 86.9% | [13] 69.8% | [14] 124% | [15] 90% | [20] 78.5% | [16] 90.3% | [18] 73.8%
active: [17] -35.6%

CC1(C)C(=O)/C(=C\c2ccco2)C[C@]2(C)[C@H]3CC[C@@H]4[C@@H](C(=O)/C=C/c5ccco5)CC[C@@]4(C)[C@]3(C)CC[C@@H]12
active: [7] -49.9% | [11] -0.219%
inactive: [1] 79.6% | [2] 75.7% | [3] 68.1% | [4] 46.8% | [5] 50.7% | [6] 80.4% | [8] 12.5% | [10] 32.1% | [19] 105% | [12] 87.2% | [13] 58.9% | [14] 107% | [15] 19.3% | [20] 53.9% | [16] 91.3% | [17] 50.6% | [18] 68.3%

Cn1cc(-c2csc(-c3c[nH]c4ccccc34)n2)c2cccnc21
inactive: [1] 25.6% | [2] 10.2% | [4] 47.2% | [5] 27.2% | [6] 22.1% | [7] 11.1% | [8] 44.7% | [10] 53.9% | [11] 38.2% | [19] 42.5% | [12] 46.5% | [13] 57.2% | [14] 48% | [15] 51.8% | [20] 15.7% | [16] 13.5% | [17] 20.4% | [18] 44.4%
active: [3] -5.48%

COc1cc(-c2c(C#N)c(-c3cccs3)nc3c2c(-c2ccccc2)nn3-c2ccccc2)ccc1O
inactive: [1] 73.5% | [2] 74.8% | [3] 79.8% | [4] 98.9% | [5] 78.3% | [6] 66% | [7] 94.9% | [8] 83.5% | [10] 96.1% | [11] 81% | [19] 79.9% | [12] 89.2% | [13] 89.1% | [14] 101% | [15] 86.1% | [20] 66.6% | [16] 106% | [17] 83.2% | [18] 59.9%

Cc1cc2nc3c4cc([N+](=O)[O-])cc([N+](=O)[O-])c4n(CCN(C)C)c3nc2cc1C
inactive: [1] 57.2% | [2] 65.6% | [3] 72.3% | [4] 68.2% | [5] 81.6% | [6] 77.1% | [7] 92.4% | [8] 87% | [10] 98.6% | [11] 108% | [19] 82.7% | [12] 59.7% | [13] 40.4% | [14] 117% | [15] 35.5% | [20] 49.6% | [16] 97% | [17] 63.1% | [18] 31.3%

N=c1c(S(=O)(=O)c2ccccc2)cc2c(=O)n3ccccc3nc2n1C1CCCC1
inactive: [1] 86.2% | [2] 117% | [3] 61.1% | [4] 90.3% | [5] 85.9% | [6] 85% | [7] 84.2% | [8] 80.2% | [10] 102% | [11] 104% | [19] 78.1% | [12] 87.2% | [13] 50.9% | [14] 82.5% | [15] 86% | [20] 64.6% | [17] 93.6% | [18] 82%
active: [16] -1.39%

N=C(N)N=Nc1ccc(O)cc1
inactive: [1] 45.9% [100 µM] | [2] 31.9% [100 µM] | [3] 56.3% [100 µM] | [4] 56.8% [100 µM] | [5] 40.5% [100 µM] | [6] 38.1% [100 µM] | [7] 85.9% [100 µM] | [8] 86.6% [100 µM] | [10] 104% [100 µM] | [11] 105% [100 µM] | [19] 96% [100 µM] | [12] 104% [100 µM] | [13] 81.9% [100 µM] | [14] 124% [100 µM] | [15] 20.8% [100 µM] | [20] 53.4% [100 µM] | [16] 126% [100 µM] | [17] 91.2% [100 µM] | [18] 88.4% [100 µM]

CC1(C)C(=O)/C(=C\c2ccccn2)C[C@]2(C)[C@H]3CC[C@@H]4[C@@H](C(=O)/C=C/c5ccccn5)CC[C@@]4(C)[C@]3(C)CC[C@@H]12
active: [1] -31% | [2] -13.6% | [3] -3.97% | [4] 4.66% | [5] -80.5% | [6] 9.61% | [7] -82.5% | [8] -54.2% | [10] -32.1% | [11] -25.6% | [19] -16.4% | [12] -4.12% | [13] -99.6% | [14] -21.7% | [15] -89% | [20] -20.3% | [16] -80.6% | [17] 6.8% | [18] 7.28%

Reference: PubChem BioAssay (NCI)
